Laboratory results as given in ChEMBL document CHEMBL1961873, “Compounds: GSK PKIS; Assays: Nanosyn kinase panel” (2012).
Values joined by “and” are separate entries in the source; they are usually repeats but may differ in a detail not shown here. Equal values may be shown once.

Tests used:
[1] = target: Sphingosine kinase 1 (Homo sapiens) (UniProt Q9NYA1); conditions: at 1 µM;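 further: mean SPHK1 inhibition value reported from the GSK PKIS kinase panel screen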
[2] = target: T1, Sphingosine kinase 2 (Homo sapiens) (UniProt Q9NRA0); conditions: at 0.1 µM
T1 sequence (whole entry): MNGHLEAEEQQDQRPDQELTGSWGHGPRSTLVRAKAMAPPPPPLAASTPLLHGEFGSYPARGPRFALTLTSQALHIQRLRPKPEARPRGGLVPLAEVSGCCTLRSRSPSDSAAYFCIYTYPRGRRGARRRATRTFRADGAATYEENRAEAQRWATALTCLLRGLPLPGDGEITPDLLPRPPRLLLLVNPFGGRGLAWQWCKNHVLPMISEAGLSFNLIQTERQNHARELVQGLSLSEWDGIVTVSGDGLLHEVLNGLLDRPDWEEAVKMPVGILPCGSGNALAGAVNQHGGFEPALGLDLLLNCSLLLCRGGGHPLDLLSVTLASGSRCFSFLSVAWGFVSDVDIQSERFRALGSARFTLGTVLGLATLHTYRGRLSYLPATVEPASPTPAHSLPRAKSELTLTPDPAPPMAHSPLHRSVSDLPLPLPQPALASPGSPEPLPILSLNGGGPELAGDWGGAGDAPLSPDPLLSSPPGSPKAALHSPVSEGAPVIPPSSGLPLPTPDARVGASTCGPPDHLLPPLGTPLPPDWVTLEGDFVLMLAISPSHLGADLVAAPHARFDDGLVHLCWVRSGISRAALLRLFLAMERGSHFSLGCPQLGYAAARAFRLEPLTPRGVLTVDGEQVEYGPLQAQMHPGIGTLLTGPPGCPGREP

[3] = target: T1, Sphingosine kinase 2 (Homo sapiens); conditions: at 1 µM
[4] = target: Casein kinase II subunit alpha (Homo sapiens) (UniProt P68400); conditions: at 0.1 µM
[5] = target: Casein kinase II subunit alpha (Homo sapiens) (UniProt P68400); conditions: at 1 µM
[6] = target: T2, Inhibitor of nuclear factor kappa-B kinase subunit alpha (Homo sapiens) (UniProt O15111); conditions: at 0.1 µM
T2 sequence (whole entry): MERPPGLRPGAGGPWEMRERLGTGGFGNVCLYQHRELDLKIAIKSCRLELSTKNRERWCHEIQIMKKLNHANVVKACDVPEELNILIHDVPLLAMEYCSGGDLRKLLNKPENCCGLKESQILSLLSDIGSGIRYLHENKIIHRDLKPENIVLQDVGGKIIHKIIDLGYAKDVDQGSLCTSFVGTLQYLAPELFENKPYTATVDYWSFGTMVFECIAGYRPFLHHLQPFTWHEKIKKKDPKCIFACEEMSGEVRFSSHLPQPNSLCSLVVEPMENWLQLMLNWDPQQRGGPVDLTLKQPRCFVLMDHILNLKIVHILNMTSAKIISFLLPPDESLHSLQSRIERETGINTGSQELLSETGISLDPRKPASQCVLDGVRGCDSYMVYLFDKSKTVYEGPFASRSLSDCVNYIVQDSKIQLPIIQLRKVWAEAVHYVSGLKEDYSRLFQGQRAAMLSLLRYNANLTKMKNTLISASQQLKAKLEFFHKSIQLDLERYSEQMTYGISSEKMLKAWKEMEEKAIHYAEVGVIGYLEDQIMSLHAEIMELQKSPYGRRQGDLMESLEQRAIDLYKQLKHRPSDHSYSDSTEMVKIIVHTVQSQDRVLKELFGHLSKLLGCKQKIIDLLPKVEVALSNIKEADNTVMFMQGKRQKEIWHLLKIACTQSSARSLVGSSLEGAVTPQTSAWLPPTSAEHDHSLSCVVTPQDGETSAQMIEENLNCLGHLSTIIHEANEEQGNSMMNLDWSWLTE

[7] = target: T2, Inhibitor of nuclear factor kappa-B kinase subunit alpha (Homo sapiens); conditions: at 1 µM
[8] = target: T3, Inhibitor of nuclear factor kappa-B kinase subunit beta (Homo sapiens) (UniProt O14920); conditions: at 0.1 µM
T3 sequence (whole entry): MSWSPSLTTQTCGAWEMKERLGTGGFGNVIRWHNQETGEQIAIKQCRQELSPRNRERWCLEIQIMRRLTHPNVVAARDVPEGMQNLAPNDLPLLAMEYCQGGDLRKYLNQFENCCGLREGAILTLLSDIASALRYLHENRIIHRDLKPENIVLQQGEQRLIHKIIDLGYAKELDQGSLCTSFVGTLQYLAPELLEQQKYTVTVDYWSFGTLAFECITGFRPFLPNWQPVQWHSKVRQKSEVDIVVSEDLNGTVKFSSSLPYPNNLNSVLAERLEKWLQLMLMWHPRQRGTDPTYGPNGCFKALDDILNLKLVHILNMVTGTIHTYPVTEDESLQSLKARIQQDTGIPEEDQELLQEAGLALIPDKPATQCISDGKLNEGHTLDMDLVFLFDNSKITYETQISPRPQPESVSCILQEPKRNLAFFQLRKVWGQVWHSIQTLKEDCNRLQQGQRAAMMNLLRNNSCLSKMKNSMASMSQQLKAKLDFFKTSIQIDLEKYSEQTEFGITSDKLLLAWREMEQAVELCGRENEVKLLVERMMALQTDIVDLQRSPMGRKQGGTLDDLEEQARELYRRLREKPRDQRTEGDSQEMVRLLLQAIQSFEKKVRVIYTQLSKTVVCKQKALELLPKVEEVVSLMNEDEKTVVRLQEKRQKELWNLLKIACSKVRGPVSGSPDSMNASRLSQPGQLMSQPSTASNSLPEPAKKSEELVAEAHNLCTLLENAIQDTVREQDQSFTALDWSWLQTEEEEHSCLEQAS

[9] = target: T3, Inhibitor of nuclear factor kappa-B kinase subunit beta (Homo sapiens); conditions: at 1 µM
[10] = target: T4, Inhibitor of nuclear factor kappa-B kinase subunit epsilon (Homo sapiens) (UniProt Q14164); conditions: at 0.1 µM;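 further: mean inhibition of IKKε reported, from the GSK PKIS dataset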
T4 sequence (whole entry): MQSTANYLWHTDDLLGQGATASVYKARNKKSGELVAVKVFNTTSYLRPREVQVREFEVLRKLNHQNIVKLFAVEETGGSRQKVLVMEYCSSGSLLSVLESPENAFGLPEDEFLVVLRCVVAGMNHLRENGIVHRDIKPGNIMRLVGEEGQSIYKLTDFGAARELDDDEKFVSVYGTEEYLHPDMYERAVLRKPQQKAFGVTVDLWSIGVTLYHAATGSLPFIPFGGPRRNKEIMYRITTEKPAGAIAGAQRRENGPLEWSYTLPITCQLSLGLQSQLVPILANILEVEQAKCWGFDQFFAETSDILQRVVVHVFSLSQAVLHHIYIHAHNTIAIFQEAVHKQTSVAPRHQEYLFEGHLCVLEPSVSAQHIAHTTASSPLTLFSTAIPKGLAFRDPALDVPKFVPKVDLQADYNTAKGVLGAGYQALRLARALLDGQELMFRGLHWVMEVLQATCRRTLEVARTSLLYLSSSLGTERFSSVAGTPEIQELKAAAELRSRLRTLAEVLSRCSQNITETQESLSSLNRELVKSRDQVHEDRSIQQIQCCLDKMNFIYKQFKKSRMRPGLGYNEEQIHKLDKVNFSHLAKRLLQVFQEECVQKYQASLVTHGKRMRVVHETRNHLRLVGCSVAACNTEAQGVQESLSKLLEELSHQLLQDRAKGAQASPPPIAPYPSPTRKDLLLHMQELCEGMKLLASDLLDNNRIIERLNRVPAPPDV

Casein kinase II subunit alpha (Homo sapiens), sequence (P68400 whole entry, looked up): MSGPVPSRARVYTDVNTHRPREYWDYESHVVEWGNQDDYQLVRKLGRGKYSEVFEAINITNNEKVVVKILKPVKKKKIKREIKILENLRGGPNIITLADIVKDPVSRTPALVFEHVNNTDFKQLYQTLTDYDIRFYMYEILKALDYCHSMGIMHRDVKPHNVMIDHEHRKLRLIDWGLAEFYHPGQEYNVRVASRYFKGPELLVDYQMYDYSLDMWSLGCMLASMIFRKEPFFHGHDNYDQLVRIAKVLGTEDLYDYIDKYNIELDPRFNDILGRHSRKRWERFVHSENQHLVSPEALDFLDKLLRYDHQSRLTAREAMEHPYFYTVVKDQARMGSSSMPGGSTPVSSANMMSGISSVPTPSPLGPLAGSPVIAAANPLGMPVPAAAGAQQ
Sphingosine kinase 1 (Homo sapiens), sequence (Q9NYA1 whole entry): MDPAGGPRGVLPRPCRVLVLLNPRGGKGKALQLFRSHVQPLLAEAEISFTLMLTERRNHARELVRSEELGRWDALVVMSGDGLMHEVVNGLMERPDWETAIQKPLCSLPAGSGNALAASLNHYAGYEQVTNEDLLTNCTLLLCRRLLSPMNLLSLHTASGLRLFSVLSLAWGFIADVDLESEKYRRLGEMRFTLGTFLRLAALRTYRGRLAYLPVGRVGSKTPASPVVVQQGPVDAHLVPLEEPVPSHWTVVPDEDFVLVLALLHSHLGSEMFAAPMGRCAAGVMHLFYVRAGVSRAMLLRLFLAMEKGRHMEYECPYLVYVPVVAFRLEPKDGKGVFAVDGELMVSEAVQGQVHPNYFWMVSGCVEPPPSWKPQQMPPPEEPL

With Nc1ncnc2occ(-c3ccc(NC(=O)Nc4cc(C(F)(F)F)ccc4F)cc3)c12 the inhibition [1] was -0.65% and 1.59%, the inhibition [2] was -1.33% and 0% and the inhibition [3] was 11.6% and 0%. For the same compound, the inhibition [4] was 2.39% and -3.9%, the inhibition [5] was 6.35% and 0.16% and the inhibition [6] was 5.79% and 7.04%. For the same compound, the inhibition [7] was 6.73% and 11.3%, the inhibition [8] was 1.45% and -2.16% and the inhibition [9] was 2.13% and 1.62%. The inhibition [10] was 1.57% and 0.44%.
